Measured values reported in PubChem BioAssay (EPA / NIEHS).
The source made the active and inactive calls. The calls were made as follows: active = hit-call score of the fitted dose curve at least 0.9, where 1 is the maximum; inactive = score below 0.9.

Experiments:
Details in all cases: mRNA level, 48 h; actives raise or lower the signal
CYP2E1 (gene 1571) = assay: LTEA_HepaRG_CYP2E1: Life Technologies and Expression Analysis (LTEA) Assay for CYP2E1 using HepaRG (AID 2283485)
How it was run: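 HepaRG cells, plated 48 h, then exposed 48 h in serum-free induction medium to eight half-log concentrations from 100 uM in 0.5% DMSO, duplicate. CYP2E1 mRNA by qRT-PCR, normalized to ACTB/GAPDH/POLR2A; bidirectional fit versus DMSO.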

CYP4A11 (gene 1579) = assay: LTEA_HepaRG_CYP4A11: Life Technologies and Expression Analysis (LTEA) Assay for CYP4A11 using HepaRG (AID 2283486)
How it was run: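 Human hepatic HepaRG cultures receive duplicate 48 h exposures across a concentration-response series topping at 100 uM. Expression changes in CYP4A11 are measured by qRT-PCR relative to DMSO controls.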

[1] = read-out: Cytochrome P450 3A4 (Homo sapiens) (UniProt P08684); assay: LTEA_HepaRG_CYP3A4: Life Technologies and Expression Analysis (LTEA) Assay for CYP3A4 using HepaRG (AID 2283487)
How it was run: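 Differentiated HepaRG cells, plated 48 h, then dosed 48 h in serum-free induction medium with 0.5% DMSO, 8 half-log concentrations up to 100 uM, duplicate. CYP3A4 mRNA by qRT-PCR, normalized to ACTB/GAPDH/POLR2A; bidirectional fit versus DMSO.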

[2] = read-out: DNA damage-inducible transcript 3 (DDIT3), DDIT3 (gene 1649); assay: LTEA_HepaRG_DDIT3: Life Technologies and Expression Analysis (LTEA) Assay for DNA damage-inducible transcript 3 (DDIT3) using HepaRG (AID 2283488)
How it was run: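 HepaRG cells, 48 h after plating, exposed 48 h in serum-free induction medium to 8 half-log concentrations up to 100 uM in 0.5% DMSO, in duplicate. DDIT3 mRNA measured by TaqMan qRT-PCR, normalized to ACTB, GAPDH and POLR2A. Fitted bidirectionally against DMSO.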

[3] = read-out: Pro-epidermal growth factor (Homo sapiens) (UniProt P01133); assay: LTEA_HepaRG_EGF: Life Technologies and Expression Analysis (LTEA) Assay for Epidermal growth factor (EGF) using HepaRG (AID 2283489)
How it was run: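 Concentration-response mRNA assay: HepaRG cells dosed 48 h (max 100 uM, 0.5% DMSO), EGF measured by qRT-PCR and normalized to ACTB/GAPDH/POLR2A.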

[4] = read-out: Early growth response protein 1 (EGR1) transcription factor, EGR1 (gene 1958); assay: LTEA_HepaRG_EGR1: Life Technologies and Expression Analysis (LTEA) Assay for Early growth response protein 1 (EGR1) transcription factor using HepaRG (AID 2283490)
How it was run: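 Differentiated HepaRG cells in serum-free induction medium exposed 48 hours, duplicate, to 8 half-log concentrations up to 100 uM in 0.5% DMSO. EGR1 mRNA measured by TaqMan qRT-PCR, normalized to ACTB, GAPDH, POLR2A; bidirectional fit versus DMSO.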

[5] = read-out: Cytochrome P450 3A7 (Homo sapiens) (UniProt P24462); assay: LTEA_HepaRG_CYP3A7: Life Technologies and Expression Analysis (LTEA) Assay for CYP3A7 using HepaRG (AID 2283492)
How it was run: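 qRT-PCR of CYP3A7 in HepaRG lysates after 48 h treatment; concentration-response (8 points, max 100 uM) analysed bidirectionally relative to 0.5% DMSO controls.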

CYP3A5 (gene 1577) = assay: LTEA_HepaRG_CYP3A5: Life Technologies and Expression Analysis (LTEA) Assay for CYP3A5 using HepaRG (AID 2283493)
How it was run: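 HepaRG cells, plated 48 h then in serum-free induction medium, dosed in duplicate for 48 h with eight half-log concentrations up to 100 uM in 0.5% DMSO. Gene mRNA by Fluidigm TaqMan qRT-PCR, normalized to ACTB, GAPDH, POLR2A.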

[6] = read-out: Fatty Acid-Binding Protein 1 (FABP1), FABP1 (gene 2168); assay: LTEA_HepaRG_FABP1: Life Technologies and Expression Analysis (LTEA) Assay for Fatty Acid-Binding Protein 1 (FABP1) using HepaRG (AID 2283494)
How it was run: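 Differentiated human HepaRG cells exposed 48 h in serum-free induction medium to eight half-log concentrations up to 100 uM (0.5% DMSO), duplicate. FABP1 mRNA by qRT-PCR, normalised to ACTB, GAPDH, POLR2A; bidirectional fitting against DMSO.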

[7] = read-out: Cytochrome P450 4A22 (Homo sapiens) (UniProt Q5TCH4); assay: LTEA_HepaRG_CYP4A22: Life Technologies and Expression Analysis (LTEA) Assay for Cytochrome P450 4A22 (CYP4A22) using HepaRG (AID 2283495)
How it was run: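 Concentration-response (8 points, max 100 uM, 0.5% DMSO) in human HepaRG liver cells after 48 h exposure. CYP4A22 mRNA by TaqMan qRT-PCR with housekeeping-gene normalization.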

[8] = read-out: Cytochrome P450 7A1 (Homo sapiens) (UniProt P22680); assay: LTEA_HepaRG_CYP7A1: Life Technologies and Expression Analysis (LTEA) Assay for Cytochrome P450 7A1 (CYP7A1) using HepaRG (AID 2283496)
How it was run: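 HepaRG cells plated 48 h, then switched to serum-free induction medium and exposed in duplicate for 48 h to 8-point half-log series from 100 uM in 0.5% DMSO. CYP7A1 mRNA by qRT-PCR (TaqMan), normalized to ACTB/GAPDH/POLR2A; bidirectional fit versus DMSO.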

[9] = read-out: Glutathione S-Transferase (GSTA2), GSTA2 (gene 2939); assay: LTEA_HepaRG_GSTA2: Life Technologies and Expression Analysis (LTEA) Assay for Glutathione S-Transferase (GSTA2) using HepaRG (AID 2283497)
How it was run: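 Differentiated human HepaRG cells were exposed in duplicate for 48 h in serum-free induction medium, 8 points from 100 uM top in half-log steps, 0.5% DMSO. GSTA2 mRNA was measured by TaqMan qRT-PCR, normalized to ACTB, GAPDH and POLR2A; bidirectional fit versus DMSO.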

[10] = read-out: Glutamate-cysteine ligase catalytic (GCLC), GCLC (gene 2729); assay: LTEA_HepaRG_GCLC: Life Technologies and Expression Analysis (LTEA) Assay for Glutamate-cysteine ligase catalytic (GCLC) using HepaRG (AID 2283498)
How it was run: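 Differentiated HepaRG cells exposed 48 h in serum-free induction medium, eight-point half-log series topping at 100 uM in 0.5% DMSO, duplicates. GCLC mRNA by qRT-PCR normalized to ACTB, GAPDH and POLR2A, fitted bidirectionally versus DMSO.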

[11] = read-out: growth arrest and DNA damage 45 (GADD45G), GADD45G (gene 10912); assay: LTEA_HepaRG_GADD45G: Life Technologies and Expression Analysis (LTEA) Assay for growth arrest and DNA damage 45 (GADD45G) using HepaRG (AID 2283499)
How it was run: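 Concentration-response in HepaRG: 48 h dosing, 0.5% DMSO, highest level 100 uM. GADD45G expression by qRT-PCR, normalised to endogenous controls; bidirectional fit to DMSO.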

[12] = read-out: Glutamate-cysteine ligase regulatory (GCLM), GCLM (gene 2730); assay: LTEA_HepaRG_GCLM: Life Technologies and Expression Analysis (LTEA) Assay for Glutamate-cysteine ligase regulatory (GCLM) using HepaRG (AID 2283500)
How it was run: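 Differentiated HepaRG cells exposed 48 h in serum-free induction medium to eight half-log concentrations up to 100 uM (0.5% DMSO). GCLM mRNA by TaqMan qRT-PCR, normalized to ACTB, GAPDH and POLR2A; bidirectional fit versus DMSO.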

[13] = read-out: Glutathione S-transferase M3 (GSTM3), GSTM3 (gene 2947); assay: LTEA_HepaRG_GSTM3: Life Technologies and Expression Analysis (LTEA) Assay for Glutathione S-transferase M3 (GSTM3) using HepaRG (AID 2283501)
How it was run: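 Expression of GSTM3 is determined by qRT-PCR in human liver HepaRG cells treated 48 h with an 8-point half-log range from 100 uM in 0.5% DMSO.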

[14] = read-out: Heat shock 70 kDa protein 1 (HSPA1A), gene 3303; assay: LTEA_HepaRG_HSPA1A: Life Technologies and Expression Analysis (LTEA) Assay for Heat shock 70 kDa protein 1 (HSPA1A) using HepaRG (AID 2283502)
How it was run: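 Human HepaRG cells in serum-free induction medium were exposed in duplicate for 48 h to 8 half-log concentrations, highest 100 uM, in 0.5% DMSO. HSPA1A mRNA read by TaqMan qRT-PCR, normalized to ACTB, GAPDH, POLR2A, fitted bidirectionally against DMSO.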

[15] = read-out: Hypoxia-inducible factor 1-alpha (Homo sapiens) (UniProt Q16665); assay: LTEA_HepaRG_HIF1A: Life Technologies and Expression Analysis (LTEA) Assay for Hypoxia-inducible factor 1 (HIF1A) Trancription factor using HepaRG (AID 2283503)
How it was run: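 Differentiated HepaRG cells in serum-free induction medium exposed 48 h, in duplicate, to 8-point half-log series from 100 uM in 0.5% DMSO. HIF1A mRNA measured by TaqMan qRT-PCR, normalized to ACTB/GAPDH/POLR2A, fitted bidirectionally versus DMSO.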

[16] = read-out: 3-Hydroxy-3-Methylglutaryl-CoA Synthase 2 (HMGCS2), HMGCS2 (gene 3158); assay: LTEA_HepaRG_HMGCS2: Life Technologies and Expression Analysis (LTEA) Assay for 3-Hydroxy-3-Methylglutaryl-CoA Synthase 2 (HMGCS2) using HepaRG (AID 2283504)
How it was run: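 This steatosis marker was read as HMGCS2 mRNA change in HepaRG cells treated 48 h with up to 100 uM chemical. Normalisation used housekeeping genes; activity in either direction was fitted relative to 0.5% DMSO vehicle.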

[17] = read-out: Ezrin (EZR), EZR (gene 7430); assay: LTEA_HepaRG_EZR: Life Technologies and Expression Analysis (LTEA) Assay for Ezrin (EZR) using HepaRG (AID 2283491)
How it was run: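 EZR transcript levels came from Fluidigm qRT-PCR and were normalized to three housekeeping genes after 48 h chemical exposure of HepaRG cells. Dosing used an 8-point half-log series with a 100 uM top concentration in 0.5% DMSO, tested in duplicate; both directions were fitted versus vehicle.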

Measured: AC50

Sequence of Hypoxia-inducible factor 1-alpha (Homo sapiens) (Q16665 whole entry, looked up): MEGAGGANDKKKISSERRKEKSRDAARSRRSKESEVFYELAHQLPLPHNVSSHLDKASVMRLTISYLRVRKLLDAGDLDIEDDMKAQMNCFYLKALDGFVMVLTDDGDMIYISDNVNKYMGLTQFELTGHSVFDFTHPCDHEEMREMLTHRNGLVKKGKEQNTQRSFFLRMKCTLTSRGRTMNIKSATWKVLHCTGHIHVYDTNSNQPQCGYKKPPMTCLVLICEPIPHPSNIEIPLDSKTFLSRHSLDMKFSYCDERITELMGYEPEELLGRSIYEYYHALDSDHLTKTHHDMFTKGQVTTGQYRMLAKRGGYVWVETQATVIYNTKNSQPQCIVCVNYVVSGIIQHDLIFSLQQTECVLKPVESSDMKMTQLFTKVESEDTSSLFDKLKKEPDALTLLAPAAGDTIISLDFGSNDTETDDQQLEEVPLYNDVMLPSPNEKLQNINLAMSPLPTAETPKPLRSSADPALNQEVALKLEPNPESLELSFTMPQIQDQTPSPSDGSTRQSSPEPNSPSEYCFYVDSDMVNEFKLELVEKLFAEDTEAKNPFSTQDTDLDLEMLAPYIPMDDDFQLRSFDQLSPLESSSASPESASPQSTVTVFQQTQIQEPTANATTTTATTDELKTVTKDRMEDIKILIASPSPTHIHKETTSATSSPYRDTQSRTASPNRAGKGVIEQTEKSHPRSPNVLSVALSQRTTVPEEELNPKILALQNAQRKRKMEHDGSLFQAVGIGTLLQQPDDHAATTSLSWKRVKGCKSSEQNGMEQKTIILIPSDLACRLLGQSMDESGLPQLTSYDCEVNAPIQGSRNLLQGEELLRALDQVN
Sequence of Cytochrome P450 3A7 (Homo sapiens) (P24462 whole entry, looked up): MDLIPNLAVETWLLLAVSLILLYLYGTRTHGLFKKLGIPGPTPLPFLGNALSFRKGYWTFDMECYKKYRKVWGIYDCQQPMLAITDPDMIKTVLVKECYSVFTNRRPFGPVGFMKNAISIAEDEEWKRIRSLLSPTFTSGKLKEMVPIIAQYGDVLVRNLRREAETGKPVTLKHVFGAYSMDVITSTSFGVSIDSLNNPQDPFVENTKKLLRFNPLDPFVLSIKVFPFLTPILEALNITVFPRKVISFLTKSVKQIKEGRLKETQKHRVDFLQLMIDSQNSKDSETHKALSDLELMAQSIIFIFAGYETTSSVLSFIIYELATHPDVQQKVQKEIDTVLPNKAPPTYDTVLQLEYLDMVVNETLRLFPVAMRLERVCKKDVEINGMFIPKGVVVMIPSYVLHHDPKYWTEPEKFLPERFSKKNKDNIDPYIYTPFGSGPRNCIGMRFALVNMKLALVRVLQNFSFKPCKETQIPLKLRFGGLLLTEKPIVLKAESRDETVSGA
Sequence of Cytochrome P450 3A4 (Homo sapiens) (P08684 whole entry, looked up): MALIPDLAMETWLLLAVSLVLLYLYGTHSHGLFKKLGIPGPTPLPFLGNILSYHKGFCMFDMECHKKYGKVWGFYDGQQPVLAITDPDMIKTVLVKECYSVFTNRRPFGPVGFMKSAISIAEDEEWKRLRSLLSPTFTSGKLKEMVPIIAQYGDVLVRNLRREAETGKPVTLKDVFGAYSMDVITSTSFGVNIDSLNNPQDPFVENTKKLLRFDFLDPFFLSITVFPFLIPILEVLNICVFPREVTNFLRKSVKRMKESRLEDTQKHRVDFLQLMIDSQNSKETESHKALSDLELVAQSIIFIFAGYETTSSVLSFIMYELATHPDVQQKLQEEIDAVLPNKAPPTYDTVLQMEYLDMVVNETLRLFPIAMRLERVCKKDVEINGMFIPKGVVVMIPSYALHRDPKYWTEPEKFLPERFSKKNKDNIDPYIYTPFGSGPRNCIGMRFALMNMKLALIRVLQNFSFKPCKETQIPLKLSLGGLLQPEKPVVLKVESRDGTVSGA

O=C(O)CC(O)C(=O)O (centres undefined)
not listed: [17]
inactive: all other assays above

CCNc1ccccc1
inactive: all assays above

Cc1[nH]cnc1C[C@H]1CCc2c(C)c3ccccc3n2C1=O
active: CYP2E1 (gene 1571) 17.6 µM | CYP4A11 (gene 1579) 13.2 µM | [2] 27.4 µM | [4] 70.2 µM | [6] 17.1 µM | [7] 18.9 µM | [8] 22.6 µM | [9] 30.5 µM | [10] 29.7 µM | [11] 81.1 µM | [14] 56.9 µM | [15] 24.3 µM | [16] 23.8 µM
inactive: [3] | CYP3A5 (gene 1577) | [12] | [13]

O=C1CCCCCN1
not listed: [17]
inactive: all other assays above

CC[C@H](C)C(=O)O[C@H]1C[C@@H](C)C=C2C=C[C@H](C)[C@H](CC[C@@H]3C[C@@H](O)CC(=O)O3)[C@H]21
active: CYP2E1 (gene 1571) 29.8 µM | [6] 13.2 µM
not listed: [1] | [5] | CYP3A5 (gene 1577)
inactive: all other assays above

CC(C)CCO
not listed: [3] | [7] | [8]
inactive: all other assays above

O=C(OC[C@H]1O[C@@H](OC(=O)c2cc(O)c(O)c(OC(=O)c3cc(O)c(O)c(O)c3)c2)[C@H](OC(=O)c2cc(O)c(O)c(OC(=O)c3cc(O)c(O)c(O)c3)c2)[C@@H](OC(=O)c2cc(O)c(O)c(OC(=O)c3cc(O)c(O)c(O)c3)c2)[C@@H]1OC(=O)c1cc(O)c(O)c(OC(=O)c2cc(O)c(O)c(O)c2)c1)c1cc(O)c(O)c(OC(=O)c2cc(O)c(O)c(O)c2)c1
inactive: [3] | [4] | [10] | [13] | [14] | [15]
active: CYP2E1 (gene 1571) 5.26 µM | CYP4A11 (gene 1579) 10.4 µM | [1] 11.3 µM | [2] 4.58 µM | [5] 8.99 µM | CYP3A5 (gene 1577) 4.94 µM | [6] 7.91 µM | [7] 12.4 µM | [8] 9.29 µM | [11] 25.6 µM | [12] 15.2 µM | [16] 9.74 µM

Nc1ccc(Nc2ccccc2)cc1
active: CYP2E1 (gene 1571) 71.2 µM | [5] 62.7 µM | [6] 50 µM | [8] 50 µM | [15] 50 µM | [16] 60.9 µM
not listed: [17]
inactive: all other assays above

O=c1n(CC2CO2)c(=O)n(CC2CO2)c(=O)n1CC1CO1 (centres undefined)
active: [1] 78.3 µM
not listed: [17]
inactive: all other assays above

CC(=O)OCCC(C)C
not listed: [17]
inactive: all other assays above
